Bioassay records from PubChem BioAssay.
Lassa entry inh – qHTS for Inhibitors of binding or entry into cells for Lassa Virus; Lassa virus pseudotype entry inhibition, cell reporter; Potency, µM (doses to about 37.9 µM), without a hit: top-dose activity change, negative = inhibition, actives largely listed as inhibitors; 300,000 compounds, 1.2% hits; AID 540256, 2011; calls by dose curve; tested in HEK293 cells; also: potency is read from the fitted curve at half-maximal effect; nearly all actives have a fitted effect of over 50% in size
Marburg entry inh – qHTS for inhibitors of binding or entry into cells for Marburg Virus | 300,000 compounds, 1.8% hits | Potency, µM (titrated, usually from 37.8 µM), for inactives: at the highest dose activity change, negative = inhibition, usual class: inhibitors | Marburg virus pseudotyped entry inhibition, cell reporter; calls by dose curve; tested in HEK293 cells; also: potency is read from the fitted curve at half-maximal effect
Pf growth 48h – Primary qHTS for delayed death inhibitors of the malarial parasite plastid, 48 hour incubation. P. falciparum luciferase growth in erythrocytes, 48 h. Potency, µM (highest dose often 28.7 µM), without a hit: top-dose activity change, negative = inhibition, hits mostly inhibitors. 310,000 compounds, 5.9% hits. AID 504832, 2011; also: potency is read from the fitted curve at half-maximal effect
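Erythrocytes infected with P. falciparum carrying an integrated firefly luciferase reporter (2% hematocrit, 0.1% parasitemia final) were exposed to compounds in RPMI 1640 with 0.5% Albumax at 37 C, 5% CO2. Growth inhibition was scored as reduced luminescence.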
HCV inh – qHTS Assay for Inhibitors of Hepatitis C Virus (HCV) | Huh7.5.1 HCVcc-Cre infection, luciferase reporter, 44 h | Potency, µM (series often up to 41.8 µM), for inactives: at the top dose activity change, negative = inhibition, actives largely listed as inhibitors | 340,000 compounds, 3.4% hits | AID 651820, 2012; also: potency is read from the fitted curve at half-maximal effect
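Cells (1,000/well) were plated 4 h before compound, then infected with HCVcc-Cre virus (~0.5 moi). After 44 h further culture, infection was read as luciferase luminescence following a 15 min substrate incubation at room temperature.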
Pf growth 96h – Primary qHTS for delayed death inhibitors of the malarial parasite plastid, 96 hour incubation. P. falciparum luciferase reporter growth, 96 h. Potency, µM (doses to about 28.7 µM), for the others: top-dose activity change, negative = inhibition, usual class: inhibitors. 320,000 compounds, 6.9% hits. AID 504834, 2011; also: potency is read from the fitted curve at half-maximal effect
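Luminescence readout: decreased luciferase signal marks inhibited growth of reporter-expressing P. falciparum in infected red cells (2% hematocrit, 0.05% parasitemia final), exposed to compound two generations (96 h, 37 C, 5% CO2).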
HCMV inh – qHTS Assay for inhibitors of the human cytomegalovirus (HCMV) | HFF cells, HCMV-luciferase reporter, 72 h; active compounds read low | activity change, negative = inhibition, % at 57.5 µM | 410,000 compounds, 4.5% hits; in the data active = activity change below about -60%; inconclusive = no clear call, values can overlap the other calls; inactive = above about -39%
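HFF cells seeded 16 h at 37C, treated with compounds, infected with luciferase-reporter HCMV at MOI 1 PFU/cell; luciferase read at 72 h post infection, normalized to buffer-only and Salinomycin controls.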
The depositor's hits bear a star; [ ] = remark or other dose. Hits are enriched below; roughly 14% of the tested compounds scored in any of these assays. Unless noted, calls follow the shape of the dose curve; as a rule, active = well fitted inhibition curve with a large enough effect; inconclusive = small, poorly fitted or top-dose-only effect, or another doubt; inactive = no such curve, though single readings can be large or run the other way. % is scaled to controls: 0 for no effect and ±100 for the full control effect.

Screening Cc1c(NC(=O)CN2C(=O)c3ccc([N+](=O)[O-])cc3C2=O)c(=O)n(-c2ccccc2)n1C returned Lassa entry inh -0.5%, Marburg entry inh 10.3%[46.1 µM], Pf growth 48h 31.0%, HCV inh 15.7%, Pf growth 96h 26.8% and HCMV inh -24.9.
For Cn1cc(CCNC(=O)c2ccc3nc(Cc4ccccc4F)oc3c2)cn1 the results were Lassa entry inh -27.8%[46.1 µM], Marburg entry inh inconclusive, Pf growth 48h 64.0%, HCV inh -7.5%, Pf growth 96h 1.85µM* and HCMV inh 99.0.
Screening CCC12C(=O)C(CC)(C(c3ccccc3)=C1c1ccccc1)[C@@H]1C(=O)N(c3ccc(C)cc3)C(=O)C12 (stereo not given in full) returned Lassa entry inh -3.8%, Marburg entry inh -21.2%, Pf growth 48h inconclusive, HCV inh 9.3%, Pf growth 96h inconclusive and HCMV inh -8.7.
Screening CC(C)N1CCN(Cc2ccc(OC3CCCC3)cc2)CC1CCO (stereo not given) returned Pf growth 48h -13.0%, HCV inh inconclusive, Pf growth 96h 11.7µM* and HCMV inh -23.5.
`CCCn1c(SCC(=O)N2c3ccccc3Sc3ccccc32)nc2ccccc21` gave Lassa entry inh -11.7%, Marburg entry inh inconclusive, Pf growth 48h 13.1µM*, HCV inh inconclusive, Pf growth 96h 3.7µM* and HCMV inh 0.0.
O=c1[nH]c(=S)[nH]c2c1[C@H](CCc1cccc(Cl)c1)O[C@H](C1CCCC1)C2 was read as HCMV inh -39.3.
`OC(COC(c1ccc(Cl)cc1)c1ccc(Cl)cc1)CN1CCCC1` (stereo not given) gave Lassa entry inh inconclusive, Marburg entry inh inconclusive, Pf growth 48h inconclusive, HCV inh 5.62µM*, Pf growth 96h 4.65µM* and HCMV inh 27.8.
O=C(c1ccc([N+](=O)[O-])cc1)N(Cc1ccco1)c1ccccn1 was read as Lassa entry inh 1.7%[46.1 µM], Marburg entry inh -17.2%[46.1 µM] and HCMV inh 3.9.
Screening O=C(NC1CCCCC1)c1nnc2n1CCN(C(=O)c1ccc3occc3c1)C2 returned HCMV inh -13.5.
For Cc1cc(NC(=O)NC(=O)c2ccccc2NC(=O)CN)ccc1Oc1ncc(Br)cn1 the results were Lassa entry inh -0.4%, Marburg entry inh inconclusive, HCV inh inconclusive and HCMV inh -84.3*.
`COc1ccc(NC(=O)COc2cccc(-n3cnnn3)c2)cc1` gave Lassa entry inh -13.7%, Marburg entry inh -0.3%[46.1 µM], Pf growth 48h 29.2%, HCV inh -2.8%, Pf growth 96h 10.4µM* and HCMV inh inconclusive.
For CC(C)(C)c1ccc(C(=O)Nc2ccc(-c3nc4cc(Cl)ccc4o3)cc2)cc1 the results were Lassa entry inh -0.2%[46.1 µM] and HCMV inh -6.7.
CCC(C)Sc1ccc([C@@H]2[C@H]3C(=O)N(CC)C(=O)[C@H]3[C@]3(C(=O)OC)CCCCN23)cc1 (stereo not given in full) was read as Pf growth 48h 2.62µM*, HCV inh 6.3%, Pf growth 96h 3.29µM* and HCMV inh 15.3.
Screening CCOc1cc(NC(=S)NC)c(OCC)cc1NC(=O)c1cccs1 returned Marburg entry inh -5.7%, Pf growth 48h 37.3%, HCV inh inconclusive, Pf growth 96h inconclusive and HCMV inh -9.4.
For O=S(=O)(c1ccc(F)cc1)N1CCCc2ccccc21 the results were Pf growth 48h 29.4% and Pf growth 96h 1.65µM*.
Screening COc1cc(C(CC2=C(c3ccccc3)Cc3ccccc32)NC(=O)C(F)(F)F)cc(OC)c1OC (stereo not given) returned Marburg entry inh 8.2%[14.2 µM].
Cc1ccc2c(c1)/C(=C/c1ccco1)C(=O)N2 was read as Lassa entry inh -26.9%[46.1 µM], Marburg entry inh inconclusive, Pf growth 48h 38.7%, HCV inh 11.2µM*, Pf growth 96h inconclusive and HCMV inh 19.3.
CCc1nc(SCC(=O)NNC(=O)C(C)C)c2ccccc2n1 was read as Lassa entry inh -13.7%, Marburg entry inh -19.7%, Pf growth 48h inconclusive, HCV inh 4.4%, Pf growth 96h 11.7µM* and HCMV inh -15.5.
O=C1Nc2ccccc2NC(c2cccc(Br)c2)=C1N(C(=O)C(=O)c1cccs1)c1ccccc1 was read as HCMV inh -88.2*.
Screening CC(=O)Nc1nonc1-c1nnc(SCC(=O)Nc2cccc(C)c2C)n1-c1ccccc1 returned Lassa entry inh -7.6%[46.1 µM], Marburg entry inh -10.1%[46.1 µM] and HCMV inh 31.5.
`C=C(C)c1cccc(C(C)(C)NC(=O)Nc2ncccn2)c1` gave Lassa entry inh -10.2%, Marburg entry inh -14.6%, Pf growth 48h inconclusive, HCV inh inconclusive, Pf growth 96h 8.28µM* and HCMV inh 8.0.
Screening CCCCOCC1CN(CCCC)S(=O)(=O)c2c(Oc3ccc(C(C)C)cc3)cccc2O1 (stereo not given) returned Lassa entry inh inconclusive and HCMV inh -4.9.
For CN(c1ccccc1)S(=O)(=O)c1cccc(C(=O)NCCc2ccc(O)c(O)c2)c1 the results were Lassa entry inh 5.9%, Marburg entry inh 12.1%[46.1 µM], Pf growth 48h 13.1µM*, HCV inh inconclusive, Pf growth 96h inconclusive and HCMV inh -22.1.
`O=C(/C=C/c1ccccc1Cl)NCc1cccs1` gave Lassa entry inh 18.4µM*, Marburg entry inh 14.0%, Pf growth 48h 41.8%, HCV inh inconclusive, Pf growth 96h -38.8% and HCMV inh 37.3.
CC(CCc1ccccc1)NC(=O)c1ccc(NC(=O)c2cccc(Br)c2)cc1 (stereo not given) was read as Lassa entry inh -11.6%, Marburg entry inh inconclusive, Pf growth 48h 14.7µM*, HCV inh inconclusive, Pf growth 96h 9.28µM* and HCMV inh 6.0.
Screening CCOc1cc(/C=C2/NC(=O)N(Cc3ccccc3F)C2=O)ccc1O returned Lassa entry inh -25.0%, Marburg entry inh 15.8µM*, Pf growth 48h inconclusive, HCV inh 10µM*, Pf growth 96h inconclusive and HCMV inh -60.6*.
